Source: PubChem BioAssay (National Center for Advancing Translational Sciences (NCATS))
Rows were chosen to be rich in hits. Some 1.7% of all compounds tested hit in one or more screens of this group.
hERG WT inh: inhibitors of human wildtype KCNH2 potassium channel; activity change, % at 1.84 µM; 340,000 tested, 0.37% active; AID 720551; U2OS, BacMam KCNH2, thallium flux FluxOr; hits give low values; Q12809;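 active = maximum activity change below -70%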
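U2OS cells transduced with wild-type KCNH2 virus are loaded with FluxOr dye for 45 min, and thallium flux is measured in kinetic reads before and after stimulation buffer. Rate constants are normalized to DMSO controls.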
TRPML1 inh: blocks the human TRPML1 channel; Q9GZU1; TRPML1-inducible cells, Ca2+ dye fluorescence, FDSS; hits give low values; inhibition of EC80 agonist-evoked calcium signal; activity change, negative = inhibition, % (no concentration beside the values); 390,000 tested, 0.02% active; AID 624415; in the data active = activity change below about -50%;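 note: stimulus is agonist 54-4 at its EC80 concentration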
Target sequence (Q9GZU1 whole entry, looked up): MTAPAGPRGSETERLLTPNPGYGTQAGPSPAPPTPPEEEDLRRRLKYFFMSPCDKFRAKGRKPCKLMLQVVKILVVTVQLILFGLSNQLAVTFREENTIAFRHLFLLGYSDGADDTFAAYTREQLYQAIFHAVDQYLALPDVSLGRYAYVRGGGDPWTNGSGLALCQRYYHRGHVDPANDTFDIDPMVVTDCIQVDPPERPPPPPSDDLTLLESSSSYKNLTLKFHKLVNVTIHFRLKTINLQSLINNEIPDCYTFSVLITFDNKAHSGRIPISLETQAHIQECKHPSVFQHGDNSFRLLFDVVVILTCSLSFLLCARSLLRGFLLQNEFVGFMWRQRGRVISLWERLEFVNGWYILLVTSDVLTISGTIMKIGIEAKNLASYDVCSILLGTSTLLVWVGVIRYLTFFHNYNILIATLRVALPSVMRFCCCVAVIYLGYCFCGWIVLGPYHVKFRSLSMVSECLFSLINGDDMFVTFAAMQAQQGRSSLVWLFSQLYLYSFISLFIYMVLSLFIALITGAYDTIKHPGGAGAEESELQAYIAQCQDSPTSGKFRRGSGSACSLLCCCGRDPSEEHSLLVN
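Tet-induced TRPML1-DL cells loaded with Ca8 no-wash calcium dye were read kinetically on FDSS. Compound addition was followed by EC80 agonist 54-4 (4 uM final); inhibition was read over 110 s.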
TRHR PAM: TRH receptor (human) allosteric enhancement; P34981; TRHR cells, fluo-8 calcium fluorescence, EC20 TRH enhancement; enhancement, % at 2 µM; 360,000 tested, 0.66% active; AID 493056; in the data active = enhancement above about 30%
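TRHR-expressing cells loaded with fluo-8 calcium dye were read kinetically (ex 480/em 530) during compound addition, then stimulated with an EC20 of TRH (10 nM final). Enhancement of the Gq-mediated intracellular calcium response was scored.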
TRPML1 agonist: agonists of human TRPML1 channel; Q9GZU1; TRPML1-expressing cells, Ca2+ dye fluorescence, FDSS; activation, % (test concentration not listed); 410,000 tested, 0.12% active; AID 624414; in the data active = activation above about 50%
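Cells: TRPML1-DL, 1X Tet inducer, ~16 h at 37 degrees C/5% CO2. Dye: ABD Ca8 no-wash + quencher, 45-90 min RT. Read: 10 s baseline, compound add, 110 s agonist phase; 54-4 EC80 (4uM final), 110 s antagonist phase.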
KCNH2 3.1 inh: blocks the human KCNH2 3.1 channel isoform | activity change, % (tested at about 1.8 µM) | AID 720553 | 340,000 tested, 0.95% active | U2OS KCNH2 3.1, thallium flux FluxOr; hits give low values;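 active = maximum activity change below -70%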;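 note: thallium influx rate constant from kinetic fluorescence after stimulation buffer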
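U2OS cells transduced with KCNH2 3.1 mutant virus (1.77 x 10^8 /mL, 4 h), plated overnight at 37 C, loaded 45 min with FluxOr dye plus Red40 quencher. Thallium flux rate constant from kinetic reads after stimulation buffer, normalised to controls.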
TRHR ag: activates the human TRH receptor; TRHR cells, calcium flux fluo-8, FDSS agonist mode; activation, % at 2 µM; 360,000 tested, 0.18% active; in the data active = activation above about 30%
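In this calcium-flux screen, cells bearing human TRHR are dye-loaded with fluo-8, baselined for 10 cycles, then exposed to library compounds; positive kinetic calcium responses during the agonist phase mark hits, with TRH as control.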
Hits are given with their value; n = inactive; u = inconclusive; x = not tested or not shown.

SMILES | hERG WT inh | TRPML1 inh | TRHR PAM | TRPML1 agonist | KCNH2 3.1 inh | TRHR ag
Cc1cc(CN2CCC(n3nccc3NC(=O)c3ccccc3Cl)CC2)cc(C)c1O | n | n | n | n | -77 | n
CCC(=O)N1CCN(c2ccc(Cl)cc2NC(=O)Cc2ccc(Cl)cc2)CC1 | n | n | n | n | -75 | n
c1cncc(CSc2nnc3ccc(-c4ccncc4)nn23)c1 | -79 | x | n | x | n | n
CCN(CC)c1ccc(/C=C/C(=O)c2ccc(Br)cc2)cc1 | -166.7 | n | n | 87.8 | u | 166.0
CC1CN(C(=O)CN2C(=O)NC3(CCCCCC3)C2=O)CC(C)O1 (centres undefined) | n | n | n | n | -90 | n
CCOC(=O)c1ccc(NC(=S)N(CCCN2CCCCCC2)Cc2ccco2)cc1 | n | n | n | n | n | n
COc1ccc(Cl)cc1Nc1nc(Cl)nc(NCCO)n1 | n | n | x | n | n | x
O=C(CSc1nncn1-c1ccccc1F)NC1CCCCC1 | n | n | n | n | -118 | n
CCCN1CCc2nc(N3CCN(c4ncccn4)CC3)ncc2C1 | x | n | n | n | x | n
COc1cccc(C(=O)NCC(=O)OCc2cc(=O)n3nc(C)sc3n2)c1 | x | n | n | n | x | n
CCOc1ccc(Oc2ccc(Cl)cc2NC(=O)C2=COCCO2)cc1 | n | n | n | n | n | n
CN1CCN(CCOc2ccc(-c3ccccc3)cc2)CC1 | n | n | n | n | n | n
CC(C)CC(NC(=O)c1cccc(Cl)c1)C(=O)O (centres undefined) | n | n | n | n | n | n
Cc1cccn2cc(COc3cccc([N+](=O)[O-])c3)nc12 | n | n | n | n | n | n
Cc1cc(Nc2ccccc2)nc(NCc2ccccc2)n1 | n | n | n | n | n | n
CCn1cnc2c(Nc3ccc(CCC(=O)N=C(N)N)cc3)nc(C#N)nc21 | x | x | n | x | x | n
CCOCC(=O)Nc1cccc(OC)c1 | n | n | 30 | n | n | n
Cc1ccc(-n2ncc3c(=O)n(CC(=O)NCc4ccco4)cnc32)cc1C | n | n | n | n | -85.1 | n
Cc1ccc2c(c1)C(=O)N1[C@H]3c4cc(Cl)ccc4OC[C@@H]3[C@H](c3ccccc3)[C@]1(C)C(=O)N2 | n | n | x | n | -83 | x
OC1(c2cccs2)CN(c2ccccc2)C2=[N+]1CCCC2 (centres undefined) | n | n | n | n | n | n
COc1ccccc1NC(=O)Cn1c(=O)n(Cc2ccco2)c(=O)c2cccnc21 | x | n | n | n | x | n
COc1ccc(C(=O)N/N=C/c2ccc(OC)c(OS(=O)(=O)c3ccccc3)c2)cc1 | -151 | n | n | n | -195 | n
O=C(O)c1ccc2c(c1)C(=O)N(c1ccc([N+](=O)[O-])cn1)C2=O | n | n | n | n | n | n
CCOc1ccc(S(=O)(=O)NCCCN2CCOCC2)c2ccccc12 | n | n | n | n | n | n
Cn1cccc1-c1cc2n(n1)CCC(=O)N2CCCC(=O)NCc1ccc(F)cc1 | x | n | n | n | x | n
SMILES | hERG WT inh | TRPML1 inh | TRHR PAM | TRPML1 agonist | KCNH2 3.1 inh | TRHR ag
COc1ccc(NCc2cc3cc4c(cc3n(CC(=O)Nc3cccc(F)c3)c2=O)OCO4)cc1 | x | n | n | n | x | n
CC(C(=O)Nc1cccc([N+](=O)[O-])c1)N1CCN(C/C=C/c2ccccc2)CC1 (centres undefined) | n | n | n | n | -85 | n
CCN(CC)c1ccc(/C=C/c2nccc3ccccc23)cc1 | x | x | x | 63.6 | x | x
COc1ccccc1N1CCN(C(=O)c2cc3cc(Br)ccc3oc2=O)CC1 | n | n | n | n | n | n
CC(C)CCN(N=O)[C@@H](Cc1ccccc1)CN(N=O)[C@@H](Cc1ccccc1)CN(C)N=O | n | n | n | n | -113 | n
O=c1c(O)c(-c2ccc(O)c(O)c2)oc2cc(O)cc(O)c12 | n | n | 63 | n | n | n
COc1ccc(N2C(=O)CSC23C(=O)N(CC(=O)NCCc2ccccc2)c2ccccc23)cc1 (centres undefined) | x | n | n | n | x | n
CCCNC(=O)c1cc(C2CCCCN2C(=O)c2ccc(OC)cc2)on1 (centres undefined) | x | x | x | n | x | x
Cc1cc(C(=O)N/N=C/c2ccc([N+](=O)[O-])o2)c(C)o1 | n | n | n | n | -92 | n
CCCCN(C(=O)COC(=O)CSc1ccc([N+](=O)[O-])cc1)c1c(N)n(CCC)c(=O)[nH]c1=O | n | n | n | n | -115 | n
COc1ccc(C2Nc3ccccc3C(=O)N2NS(C)(=O)=O)cc1 (centres undefined) | n | n | n | n | n | n
O=C(CCCCCn1nnc2ccccc2c1=O)N[C@H](C(=O)O)c1ccccc1 | n | n | n | n | n | n
COc1cc2c(cc1OC)n(Cc1ccc([N+](=O)[O-])cc1)c(=O)n1nc(-c3ccccc3)nc21 | x | n | n | n | x | n
O=C(c1cnn2c(C(F)F)cc(C3CC3)nc12)N1CCCC1 | n | n | n | n | -98.5 | n
CCOC(=O)[C@H]1[C@H]2COc3ccc(Cl)cc3[C@@H]2N2C(=O)c3cc(F)c(F)cc3NC(=O)[C@@]12C | n | n | n | n | -194 | n
COc1ccc(N2CC(O)(c3ccc(OC(F)F)cc3)[N+]3=C2CCCC3)cc1 (centres undefined) | -85.7 | n | n | n | -72.5 | n
COc1cccc(CN2CCN(Cc3cc4ccccc4o3)CC2CCO)c1 (centres undefined) | n | n | n | n | n | n
Cc1ccc(N(CC(=O)NC2CCCCC2)C(=O)CNC(=O)c2ccco2)cc1F | n | n | n | n | n | n
Cc1c(Cl)cccc1NC(=O)NCCOCCn1c(=O)oc2ccccc21 | x | n | n | n | x | n
COc1ccccc1C(=O)N1CCN(Cc2ccc3c(c2)OCO3)CC1 | n | n | n | n | n | n
COc1ccc(C(C)=O)cc1CSc1nnc(Nc2ccc(C)cc2C)s1 | n | n | n | n | n | n
O=C(NCCC(F)(F)F)C1Cc2c(-c3ccc(Cl)cc3)ccnc2O1 (centres undefined) | x | x | x | n | x | x
CCc1nc2c(OCc3ccc(Cl)cc3Cl)cccn2c1N(C=O)Cc1ccc(OC)cc1 | x | x | x | n | x | x
CCCCCCCNC(=O)C1(CC2CC(c3cccc(Br)c3)=NO2)CCN(C(=O)CCCCCBr)CC1 (centres undefined) | -123 | n | n | n | -96 | n
